Measured values reported in PubChem BioAssay (Tox21).
Inconclusive results are not listed. Values without a mark were called inactive. The call rests on the fitted dose curve; in most records, active means well fitted activation curve with a large enough effect in the signal ratio in the repeat runs (not every such curve was filed as active); inconclusive means weak or mixed curves, or effect the other way; inactive means flat fitted curve, though single readings scatter; the % refers to the signal ratio.

test: qHTS assay to identify small molecule agonists of the endoplasmic reticulum stress response signaling pathway (AID 1159516); settings: ESRE-bla HeLa, ER stress beta-lactamase reporter, 5 h; series mostly up to 61 µM; activation: at the top concentration
Source text: National Center for Advancing Translational Sciences [NCATS]
NIH Chemical Genomics Center [NCGC]
U.S. Environmental Protection Agency [EPA]
National Institutes of Environmental Health Sciences [NIEHS]
National Toxicology Program [NTP]
U.S. Food and Drug Administration [FDA]
Endoplasmic Reticulum (ER) plays an important role in cellular signaling, protein folding/maturation, stress response, lipid biosynthesis, calcium storage and release etc. Under stress conditions, proteins in ER misfold or unfold, and leading to the expression of ER stress responsive genes. ER stress has been associated with a variety of pathophysiological conditions such as cancer, inflammation, neurodegenerative diseases, diabetes, ischemic heart disease etc. To identify the compounds that induce ER stress response, an ER stress reporter cell line, CellSensor ESRE-bla HeLa (Life Technologies, Carlsbad, CA) containing a beta-lactamase reporter gene under control of the Endoplasmic reticulum Stress Response Element (ESRE) was used to screen Tox21 10K compound library.
Tox21 Assay Protocol Summary:
ESRE-bla HeLa cells were dispensed at 1,500 cells/6 uL of assay medium per well into black wall/clear-bottom 1536-well plates using a Multidrop Combi (ThermoFisher Scientific, Waltham, MA) dispenser. After the assay plates were incubated at 37 C and 5% CO2 for an overnight, 23 nL of compounds dissolved in DMSO, positive controls or DMSO only was transferred to the assay plate by a Pintool station (Kalypsys, San Diego, CA). The assay plates were incubated at 37 C and 5% CO2 for 5 hr. One uL of LiveBLAzer B/G FRET substrate (Life Technologies) was added using a Flying Reagent Dispenser (Aurora Discovery, San Diego, CA) and the plates were incubated at room temperature for 2 hr. Fluorescence intensity (405 nm excitation, 460 nm and 530 nm emissions) was measured using an Envision plate reader (PerkinElmer, Shelton, CT).
On the % scale 0 is the no-effect control and ±100 the full control effect.

SMILES | activation
CC(C)COC(=O)/C=C/c1ccccc1 | 0.764%
CCCCCC1CCCC(=O)O1 (stereo not given) | -0.31%
C[C@H](CCC(=O)O)[C@H]1CC[C@H]2[C@@H]3[C@H](O)C[C@@H]4C[C@H](O)CC[C@]4(C)[C@H]3C[C@H](O)[C@]12C | -1.14%
Cc1cccc(Nc2ccncc2S(=O)(=O)NC(=O)NC(C)C)c1 | 4.35%
c1ccc(CNc2ncnc3nc[nH]c23)cc1 | -1.84%
O=C1c2ccccc2-c2ccccc21 | -1.05% [at 78.8 µM]
NC(=O)NNC(N)=O | 3.81%
COc1ccc(/C=N/NC(=O)c2ccncc2)cc1OC | 1.34%
CCN1CN(CC)CN(CC)C1 | -1.65%
Nc1ccc(/C=C/c2ccc(N)cc2S(=O)(=O)O)c(S(=O)(=O)O)c1 | 0% [at 0.628 µM]
CC(=O)Nc1ccc(C)cc1 | -0.402%
Cn1c(=O)c2c(ncn2CC2OCCO2)n(C)c1=O | 0.668%
O=C1OC(=O)c2ccccc21 | 0.714%
CCCCC(=O)N(C)C | 1.67%
COc1cc(C=O)ccc1OC(=O)C(C)C | 0.322%
NS(=O)(=O)c1cc2c(cc1Cl)NC(C(Cl)Cl)NS2(=O)=O (stereo not given) | 1.08%
NS(=O)(=O)c1cc2c(cc1Cl)NC(CC1CCCC1)NS2(=O)=O (stereo not given) | -0.474%
C1CCN2C[C@@H]3C[C@@H](CN4CCCC[C@@H]34)[C@H]2C1 | -0.263%
CN=C(NC#N)NCCSCc1csc(N=C(N)N)n1 | 2.46%
CCCCC(C)C(=O)O (stereo not given) | 0.841%

SMILES | activation
Cc1ccccc1C(=O)N1CC/C(=N\OS(=O)(=O)O)c2ccc(Cl)cc21 | 0.0551%
Cc1nc(C)nc(N2C[C@@H](C)N(c3ccnc([C@@H](C)O)n3)[C@@H](C)C2)n1 | -2.85%
COC(OC)C(C)c1ccccc1 (stereo not given) | 2.99%
CCCCC(CC)COC(=O)c1ccccc1 (stereo not given) | 2.67%
CN[C@@H]1[C@@H](O)[C@@H](O[C@@H]2[C@H](O)[C@H](O[C@H]3OC(CN)=CC[C@H]3N)[C@@H](N)C[C@H]2N)OCC1(C)O (stereo not given in full) | 1.08%
CCOc1ccc(NC(=O)OC(C)C)cc1OCC | -0.427%
CCN(Cc1cccc(S(=O)(=O)O)c1)c1ccccc1 | -1.98%
CC(C)COC(=O)CC(C(=O)OCC(C)C)S(=O)(=O)O (stereo not given) | 0.665%
CCCCOC(=O)C(=O)OCCCC | 1.76%
CNC(=O)C(c1ccccc1)c1ccccc1 | -0.949%
Cc1cc(O)c2c(c1)C(=O)c1cccc(O)c1C2=O | -6.65%
CCNC(=O)NCCCOc1cccc(CN2CCCCC2)c1 | 2.43%
CCCCCN(CCCOC)C(=O)C(CCC(=O)O)NC(=O)c1ccc(Cl)c(Cl)c1 (stereo not given) | -0.493%
CCCCCCCC/C=C\CCCCCCCC(=O)OC[C@@H](O)[C@H]1OC[C@H](O)[C@H]1O | -0.0457%
CC(=O)c1ccc(OCC(=O)N2CCCCC2)cc1 | -4.72%
CCCCOC(=O)[C@@H](C)Oc1ccc(Oc2ccc(C(F)(F)F)cn2)cc1 | -0.512% [at 78.8 µM]
C=C[Si](C)(C)O[Si](C)(C)C=C | 4.1%
O=C(O)C(=O)Nc1cccc(-c2nn[nH]n2)c1 | -0.909%
O=CN1CCOCC1 | -0.744%
CCCCC(CC)CNC(=O)CC(C)OC(=O)CCC(=O)O (stereo not given) | 1.37%
